The source made the active and inactive calls.
What was measured:
[1] = system: Wnt5a (protein binding on small-molecule microarray); assay: Wnt5a binders on small-molecule microarray, primary screen, biophysical, 635/667 nm fluorescence (AID 1142); conditions: 635 nm fluorescence, higher = more signal;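 further: fluorescence read at 667 nm with signal to noise per printed feature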
[2] = cell viability in Huh7 cells, primary screen, cytotoxicity control for HCV replication inhibitor project, CellTiter-Glo luminescence, basal, 48 h (AID 1143); conditions: Huh7 HCV replicon, higher = more signal, called active from +8 up or from −8 down;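 further: Huh7 hepatoma cells carrying a hepatitis C replication reporter with no stimulus; test concentration not given here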
[3] = CREB reporter modulators without forskolin, primary screen, cell-based, PC12, CRE-LacZ reporter, unstimulated (AID 1145); conditions: no forskolin, luminescence, 4.5 h, higher = more signal, called active from +8 up or from −8 down
[4] = CREB reporter modulators under forskolin, primary screen, cell-based, PC12, CRE-LacZ reporter, forskolin-stimulated (AID 1146); conditions: luminescence, 4.5 h, higher = more signal, called active from +8 up or from −8 down;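 further: PC12 cells with 6xCRE LacZ reporter stimulated by forskolin 10 µM; beta-galactosidase reporter signal reflecting CREB driven transcription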
[5] = molecular target: Streptavidin (Streptomyces avidinii) (UniProt P22629); assay: streptavidin binders on small-molecule microarray, primary screen, artefact control for SMM compound annotation, biophysical, 635/667 nm fluorescence (AID 1147); conditions: streptavidin binding, higher = more signal;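 further: signal reflects streptavidin binding to arrayed compounds as a control protein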
Sequence of Streptavidin (Streptomyces avidinii) (P22629 whole entry, looked up): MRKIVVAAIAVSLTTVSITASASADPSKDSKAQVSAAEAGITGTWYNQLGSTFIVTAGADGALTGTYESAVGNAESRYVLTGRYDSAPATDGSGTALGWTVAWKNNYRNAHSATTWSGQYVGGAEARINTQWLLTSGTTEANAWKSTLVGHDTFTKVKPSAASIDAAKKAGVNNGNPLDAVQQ

[6] = small-molecule binders of probe aInhba, primary screen, biochemical, small-molecule microarray, 635/667 nm fluorescence (AID 1148); conditions: higher = more signal;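 further: score merges 667nm spot fluorescence with signal-to-noise for antibody binding to printed compounds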
[7] = molecular target: Torsin-1A (Homo sapiens) (UniProt O14656); assay: torsin A binders from cell lysate, primary screen, small-molecule microarray, wild-type, 635/667 nm (AID 1149); conditions: COS7 hTOR1A-WT lysate, 635 nm fluorescence, higher = more signal
Sequence of Torsin-1A (Homo sapiens) (O14656 whole entry, looked up): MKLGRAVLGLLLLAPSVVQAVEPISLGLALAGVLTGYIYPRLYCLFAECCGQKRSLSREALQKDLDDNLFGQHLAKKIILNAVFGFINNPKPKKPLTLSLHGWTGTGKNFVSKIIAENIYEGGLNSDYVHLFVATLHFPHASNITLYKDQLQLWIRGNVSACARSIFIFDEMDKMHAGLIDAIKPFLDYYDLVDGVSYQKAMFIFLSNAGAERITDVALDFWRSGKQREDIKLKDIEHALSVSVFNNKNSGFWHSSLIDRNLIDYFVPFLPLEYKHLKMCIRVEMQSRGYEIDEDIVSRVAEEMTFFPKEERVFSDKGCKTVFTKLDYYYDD

[8] = molecular target: Torsin-1A (Homo sapiens) (UniProt O14656); assay: small-molecule binders of mutant TOR1A in lysate, primary screen, cell lysate, small-molecule microarray, COS7 lysate, 635/667 nm fluorescence (AID 1150); conditions: COS7 hTOR1A mutant lysate, 635 nm fluorescence, higher = more signal;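 further: score pools 667 nm emission and signal to noise measuring lysate protein binding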
[9] = system: Sonic hedgehog protein (Shh); assay: small-molecule binders of Shh protein, primary screen, biochemical, small-molecule microarray, 635/667 nm fluorescence (AID 1151); conditions: small-molecule microarray binding, 635 nm fluorescence; higher = more signal;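 further: Shh protein binding to compounds spotted on small-molecule microarray slides; score combines spot fluorescence intensity with signal-to-noise across triplicate slides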
[10] = E. coli DRC41 culture turbidity changes, primary screen, E. coli filamentation inducer project, strain DRC41, OD650, 48 h (AID 1152);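 further: E. coli MC1000 strain DRC41 lacking acrAB efflux pump and sulA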; conditions: E. coli DRC41 (acrAB sulA), higher = more signal, called active from +8 up or from −8 down
[11] = small-molecule binders of probe aLefty1, primary screen, biochemical, small-molecule microarray, 635/667 nm fluorescence (AID 1153); conditions: higher = more signal;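 further: score merges spot fluorescence with signal-to-noise ratio from the scanned slide images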
[12] = PSAC antagonists in infected red cells, primary screen, cell-based, P. falciparum Indochina, OD700, 1 h (AID 1154); conditions: P. falciparum Indochina infected RBC osmotic lysis, higher = more signal, called active from +8 up or from −8 down
[13] = PSAC antagonists in infected red cells, primary screen, cell-based, P. falciparum Indochina, OD700, 2 h (AID 1155);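 further: lysis reports solute entry through the parasite surface anion channel PSAC; channel blockers reduce lysis of infected cells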; conditions: P. falciparum Indochina infected erythrocytes, osmotic lysis OD700; higher = more signal, called active from +8 up or from −8 down
[14] = osmotic lysis modulators in infected erythrocytes, primary screen, PSAC antagonist project, cell-based, P. falciparum Indochina, OD700, 3 h (AID 1156); conditions: higher = more signal, called active from +8 up or from −8 down
[15] = PSAC antagonists in infected red cells, primary screen, cell-based, P. falciparum Indochina, OD700, 18 h (AID 1157); conditions: P. falciparum Indochina infected erythrocytes, osmotic lysis OD700, 18 h; higher = more signal, called active from +8 up or from −8 down
[16] = modulators of S6 phosphorylation in cells, primary screen, cell-based, A549, cytoblot, luminescence, serum-stimulated (AID 1158); conditions: A549 phospho-S6 cytoblot, 5 h, higher = more signal;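 further: serum-stimulated A549 lung adenocarcinoma cells; signal is phosphorylated S6 detected by cytoblot immunostaining with HRP secondary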
[17] = molecular target: NADPH oxidase 2 (Homo sapiens) (UniProt P04839); assay: NOX2-dependent H2O2 signal modulators, primary screen, NOX inhibitor project, cell-based, HEK293-NOX2, PMA-stimulated, Amplex Red fluorescence (AID 1159); conditions: 45 min, higher = more signal, called active from +8 up or from −8 down; further: test concentration not given here
Sequence of NADPH oxidase 2 (Homo sapiens) (P04839 whole entry, looked up): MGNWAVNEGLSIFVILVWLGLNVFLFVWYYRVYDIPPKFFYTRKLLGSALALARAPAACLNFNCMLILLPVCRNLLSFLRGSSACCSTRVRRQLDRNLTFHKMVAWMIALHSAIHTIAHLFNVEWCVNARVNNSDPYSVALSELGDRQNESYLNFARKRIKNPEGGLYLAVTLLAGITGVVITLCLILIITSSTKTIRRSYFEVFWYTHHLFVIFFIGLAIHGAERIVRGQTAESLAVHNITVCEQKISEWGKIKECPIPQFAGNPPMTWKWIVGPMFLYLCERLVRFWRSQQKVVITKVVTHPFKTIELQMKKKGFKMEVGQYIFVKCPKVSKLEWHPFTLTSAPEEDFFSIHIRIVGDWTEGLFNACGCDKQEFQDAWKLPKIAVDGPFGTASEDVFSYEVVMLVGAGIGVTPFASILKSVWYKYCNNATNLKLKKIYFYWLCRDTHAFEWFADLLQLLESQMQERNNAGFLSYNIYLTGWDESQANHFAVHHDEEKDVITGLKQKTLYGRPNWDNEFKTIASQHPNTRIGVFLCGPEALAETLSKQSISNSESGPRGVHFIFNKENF

[18] = molecular target: NADPH oxidase 4 (Homo sapiens) (UniProt Q9NPH5); assay: NOX4-dependent H2O2 signal modulators, primary screen, NOX inhibitor project, cell-based, HEK293-NOX4, tetracycline-induced, Amplex Red fluorescence (AID 1160); conditions: 45 min, higher = more signal, called active from +8 up or from −8 down
Sequence of NADPH oxidase 4 (Homo sapiens) (Q9NPH5 whole entry, looked up): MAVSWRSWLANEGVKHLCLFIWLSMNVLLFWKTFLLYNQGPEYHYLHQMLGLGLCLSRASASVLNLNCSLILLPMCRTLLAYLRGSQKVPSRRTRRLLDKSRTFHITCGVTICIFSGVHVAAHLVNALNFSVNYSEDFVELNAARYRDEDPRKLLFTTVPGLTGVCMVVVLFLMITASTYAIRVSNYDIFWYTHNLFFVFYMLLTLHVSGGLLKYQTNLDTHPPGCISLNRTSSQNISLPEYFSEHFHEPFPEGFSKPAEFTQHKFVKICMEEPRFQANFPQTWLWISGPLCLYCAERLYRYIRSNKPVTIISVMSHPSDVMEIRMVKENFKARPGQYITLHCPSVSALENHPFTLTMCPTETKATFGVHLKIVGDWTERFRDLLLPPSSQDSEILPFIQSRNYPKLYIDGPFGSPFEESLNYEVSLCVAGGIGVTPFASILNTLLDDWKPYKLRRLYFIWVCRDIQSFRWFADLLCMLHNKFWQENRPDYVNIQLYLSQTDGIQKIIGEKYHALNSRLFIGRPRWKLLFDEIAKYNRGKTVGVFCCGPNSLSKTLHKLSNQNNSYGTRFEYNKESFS

[19] = molecular target: NADPH oxidase 5 (Homo sapiens) (UniProt Q96PH1); assay: NOX5-dependent H2O2 signal modulators, primary screen, NOX inhibitor project, cell-based, HEK293-NOX5, Amplex Red fluorescence (AID 1161); conditions: HEK293-NOX5, ionomycin, 45 min, higher = more signal
Sequence of NADPH oxidase 5 (Homo sapiens) (Q96PH1 whole entry, looked up): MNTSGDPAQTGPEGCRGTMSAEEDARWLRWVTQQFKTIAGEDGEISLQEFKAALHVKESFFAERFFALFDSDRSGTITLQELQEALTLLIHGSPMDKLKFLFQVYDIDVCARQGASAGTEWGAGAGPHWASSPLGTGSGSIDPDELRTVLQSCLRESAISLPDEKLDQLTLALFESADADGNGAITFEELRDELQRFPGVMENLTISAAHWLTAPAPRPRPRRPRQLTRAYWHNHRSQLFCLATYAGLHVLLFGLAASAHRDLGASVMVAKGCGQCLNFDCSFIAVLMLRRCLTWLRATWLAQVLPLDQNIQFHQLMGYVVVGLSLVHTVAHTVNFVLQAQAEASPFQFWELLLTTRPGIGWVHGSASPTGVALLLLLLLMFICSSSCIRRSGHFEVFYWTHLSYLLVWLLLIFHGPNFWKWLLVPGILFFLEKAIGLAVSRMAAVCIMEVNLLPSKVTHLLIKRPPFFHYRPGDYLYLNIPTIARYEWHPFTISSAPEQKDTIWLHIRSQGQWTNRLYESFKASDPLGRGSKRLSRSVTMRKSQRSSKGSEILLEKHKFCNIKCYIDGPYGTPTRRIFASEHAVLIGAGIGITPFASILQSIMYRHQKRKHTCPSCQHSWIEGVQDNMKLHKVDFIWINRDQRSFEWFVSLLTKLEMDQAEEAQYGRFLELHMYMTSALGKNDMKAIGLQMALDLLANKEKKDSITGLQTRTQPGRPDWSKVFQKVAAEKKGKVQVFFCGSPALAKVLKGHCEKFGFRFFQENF

[20] = A549 cell viability effects, profiling panel, calcein-AM fluorescence, 48 h, basal (AID 1162); conditions: higher = more signal; further: test concentration not given here

Structure (SMILES)	composite z-score [1]	z-score [2]	z-score [3]	z-score [4]	composite z-score [5]	composite z-score [6]	composite z-score [7]	composite z-score [8]	composite z-score [9]	z-score [10]	composite z-score [11]	z-score [12]	z-score [13]	z-score [14]	z-score [15]	z-score [16]	z-score [17]	z-score [18]	z-score [19]	z-score [20]
CC(C)C(CO)N1C(=O)[C@@H]2[C@H]3C(=O)OCC=C[C@H]3OC23C=CCN(Cc2ccccc2)C(=O)[C@@H]13 (stereo not given in full)	-0.353	-0.524 (inactive)	0.325 (inactive)	0.559 (inactive)	-1.32	-0.195	-0.411	-1.02	0.565	1.64 (inactive)	-0.268	0.379 (inactive)	-0.0407 (inactive)	1.32 (inactive)	-0.16 (inactive)	-0.257	1.5 (inactive)	0.118 (inactive)	1.61	-0.769
C=CCNC(=O)[C@@H]1[C@H]2C(=O)O[C@H](c3ccccc3)[C@H](c3ccccc3)N2[C@H](c2ccc(O)cc2)[C@@]12C(=O)N(C(=O)OCCOC)c1ccc(C#Cc3ccc(OC)cc3)cc12	0.334	-2.94 (inactive)	-0.203 (inactive)	0.417 (inactive)	0.256	0.0627	0.808	0.54	1.06	1.58 (inactive)	-0.0222	2.52 (inactive)	1.19 (inactive)	-0.264 (inactive)	0.804 (inactive)	-0.0456	0.957 (inactive)	-0.276 (inactive)	1.9	-0.413
O=C1O[C@H](c2ccccc2)[C@H](c2ccccc2)N2[C@H]1[C@@H](C(=O)Nc1nc3ccccc3s1)[C@]1(C(=O)Nc3ccc(C#CCCO)cc31)[C@H]2c1ccccc1OCCO	0.81	-2.88 (inactive)	0.182 (inactive)	-0.428 (inactive)	1.11	0.279	0.795	0.778	0.384	2.34 (inactive)	0.634	2.76 (inactive)	2.95 (inactive)	1.4 (inactive)	1.69 (inactive)	0.503	0.146 (inactive)	0.228 (inactive)	2.14	-0.655
COC(=O)C1=CC(CCCO)=CC(C2CC2)N(Cc2cc3c(cc2Br)OCO3)C=C1C(=O)OC (stereo not given)	0.135	-2.77 (inactive)	0.389 (inactive)	-0.562 (inactive)	1.22	0.143	0.777	1.61	-0.593	1.55 (inactive)	0.248	2.31 (inactive)	-1.2 (inactive)	-0.183 (inactive)	-0.951 (inactive)	0.771	0.0713 (inactive)	1.24 (inactive)	1.91	0.589
C=C(COC)C(=O)CC[C@H](OC(=O)c1ccccc1-c1ccccc1C(=O)O)c1ccccc1OCCO	0.032	-0.828 (inactive)	0.844 (inactive)	0.122 (inactive)	0.0456	-0.0021	0.241	-0.063	1.2	0.832 (inactive)	-0.196	4.88 (inactive)	0.673 (inactive)	2.51 (inactive)	0.65 (inactive)	-0.541	2.1 (inactive)	0.0678 (inactive)	-1.57	0.341
C=C(CCCC)/C(=C/C[C@H](OC(=O)c1ccncc1)c1ccc(CO)o1)c1cnc2ccccc2c1	0.216	-0.807 (inactive)	3.77 (inactive)	-1.24 (inactive)	0.783	0.212	0.378	0.324	1.95	0.822 (inactive)	0.301	7.89 (inactive)	-0.0845 (inactive)	1.04 (inactive)	-1.01 (inactive)	-0.367	2.49 (inactive)	1.15 (inactive)	0.737	0.942
C=CCC(OC(C)=O)[C@@H]1[C@@H](N(Cc2ccc(-c3cccc(C(F)(F)F)c3)o2)C(=O)c2ccc(-c3ccccc3)cc2)c2cc(OCCCO)ccc2N1C(=O)Cc1ccc(OC)cc1 (stereo not given in full)	0.0578	-1.84 (inactive)	1.38 (inactive)	-0.0892 (inactive)	-0.152	-0.273	-0.267	0.0992	0.214	1.73 (inactive)	-0.0501	0.963 (inactive)	0.485 (inactive)	0.218 (inactive)	-0.0843 (inactive)	0.509	0.964 (inactive)	1.06 (inactive)	2.21	0.161
COCCOC(=O)N1C(=O)[C@@]2(c3cc(C#CCNC(N)=O)ccc31)[C@H](c1ccccc1OCCO)N1[C@H](c3ccccc3)[C@H](c3ccccc3)OC(=O)[C@H]1[C@@H]2C(=O)Nc1nc2ccccc2s1	0.141	-0.949 (inactive)	0.0653 (inactive)	0.178 (inactive)	0.789	0.061	0.196	0.287	0.312	2.56 (inactive)	0.0943	2.23 (inactive)	-0.226 (inactive)	0.653 (inactive)	-0.809 (inactive)	1.87	1.85 (inactive)	1.5 (inactive)	1.25	0.323
O=C(N1CCCCC1)[C@@]1(Cc2ccccc2)N=C(c2ccc(OCCCO)cc2)O[C@H]1c1ccccc1	0.578	-5.07 (inactive)	0.414 (inactive)	-1.06 (inactive)	1.13	0.749	0.599	1.42	-0.401	0.696 (inactive)	1.17	14.3 (active)	2.37 (inactive)	2.82 (inactive)	-0.657 (inactive)	0.845	-2.63 (inactive)	0.489 (inactive)	-0.326	-1.51

— PubChem BioAssay
